PubChem BioAssay (NCATS)
Results filed as inconclusive are left out. Calls of active or inactive are those of the source. The call rests on the fitted dose curve; in most records, active means well fitted cell-killing curve with a large enough effect; inconclusive means small, poorly fitted or top-dose-only effect; inactive means flat fitted curve, though single readings scatter.

Assay: Cell Viability - NIH 3T3 (AID 541);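 further: plate controls were DMSO alone for no effect and tamoxifen positive control for full effect; nearly all actives have a fitted effect of over 25% in size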
Conditions: NIH 3T3 cell viability, qHTS; at 92.2 µM (top of the series)
Text: NIH Chemical Genomics Center [NCGC]
NIH Molecular Libraries Screening Centers Network [MLSCN]
National Institutes of Environmental Health Sciences [NIEHS]
National Toxicology Program [NTP]
We have developed a 1536-well cell-based assay for quantitative high throughput screening (qHTS) against a number of cell lines to determine in vitro cytotoxicity of small molecules. This particular assay uses the NIH 3T3 fibroblast cell line which is established from NIH Swiss mouse embryo.
NCGC Assay Protocol Summary:
The CellTiter-Glo luminescent cell viability assay (Promega) is a homogeneous method to measure the number of viable cells in culture. The end point readout of this assay is based on quantitation of intracellular ATP, an indicator of metabolic activity, using the luciferase reaction. Luciferase catalyzes the oxidation of beetle Luciferin to oxyluciferin and light in the presence of ATP. The luminescent signal is proportional to amount of ATP present.
Using the CellTiter-Glo luminescent cell viability assay, the amount of cellular ATP was measured in the NIH 3T3 cell line with complete culture medium following compound treatment for 40 hours. The assay was performed in opaque white Kalypsys 1536-well plates. In the screen, tamoxifen and doxorubicin were used as positive controls. Library compounds were measured for their ability to cause acute toxicity in the cell line, as reflected by a decrease in intracellular ATP levels, in a concentration-dependent manner. […] AC50 values were determined from concentration-response data modeled with the standard Hill equation.
qHTS protocol for CellTiter Glo NIH 3T3 cellular assay
[Step] [Parameter] [Value] [Description]
1. Reagent; 5 uL; 1000 NIH 3T3 cells/well
2. Time; 5 hr; 37 °C incubation
4. Controls; 23 nL; Tamoxifen 0.34 uM to 100 uM & Doxorubicin 0.02 nM to 100 uM
5. Time; 40 hr; 37 °C incubation
6. Reagent; 5 uL; CellTiter Glo reagent
7. Time; 20 min; Room Temperature
8. Detection; Luminescence; Viewlux plate reader
Keywords: cell viability, cytotoxicity, NIH 3T3 cell line, luminescence, NTPHTS, NTPHTS_NCGC, NIEHS, EPA, DSSTox, MLSMR, MLSCN, NIH Roadmap, qHTS, NCGC

Structure (SMILES)	activity change, negative = cytotoxicity
O=C1NC(=O)C(c2ccccc2)(c2ccccc2)N1	-17.5% (inactive)
CCCNC(=O)NS(=O)(=O)c1ccc(Cl)cc1	4.29% (inactive)
CN(C)CCC(c1ccccc1)c1ccccn1 (stereo unspecified)	-2.83% (inactive)
O=C(O)Cc1cccc2ccccc12	-29.6% (inactive)
O=c1cc(-c2ccc(O)cc2)oc2cc(O)cc(O)c12	-105% (active)
CC(=O)c1ccc(S(=O)(=O)NC(=O)NC2CCCCC2)cc1	-15.1% (inactive)
CC(=O)O[C@]1(C(C)=O)CC[C@H]2[C@@H]3C=C(Cl)C4=CC(=O)[C@@H]5C[C@@H]5[C@]4(C)[C@H]3CC[C@@]21C	-124% (active)
CC1=C(/C=C/C(C)=C/C=C/C(C)=C/C(=O)Nc2ccc(O)cc2)C(C)(C)CCC1	-85.6% (active)
O=c1[nH]cnc2c1ncn2[C@H]1CC[C@@H](CO)O1	6.95% (inactive)
CCCCC1C(=O)N(c2ccccc2)N(c2ccccc2)C1=O	-19.1% (inactive)
CCn1cc(C(=O)O)c(=O)c2ccc(C)nc21	4.63% (inactive)
